# Data: PubChem BioAssay (NCI)
# Compounds without any hit were thinned out: in the full panel of roughly 83,000, 20% have a hit.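 The endpoint reported here, percent growth, reads 100 for growth as untreated, 0 for no net growth and -100 for all cells dead.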 Unmarked numbers belong to inactive results. Activity calls are given as the source filed them. Rule for the calls: active = growth percent below 10; inactive = the rest.
# Key:
# Assay in all cases: NCI-60 one-dose screen, 48 h (100 = growth as untreated, 0 = no growth, -100 = all killed)
# Conditions in all cases: 10 µM unless noted
# DU-145 prostate = tested on: DU-145 prostate
# K-562 leukemia = tested on: K-562 leukemia
# MALME-3M melanoma = tested on: MALME-3M melanoma
# MDA-MB-231 breast = tested on: MDA-MB-231 breast
# RXF 393 renal = tested on: RXF 393 renal
# SF-268 CNS = tested on: SF-268 CNS
# SF-295 CNS = tested on: SF-295 CNS
# SF-539 CNS = tested on: SF-539 CNS
# UACC-257 melanoma = tested on: UACC-257 melanoma
# M14 melanoma = tested on: M14 melanoma
SMILES,growth (DU-145 prostate),growth (K-562 leukemia),growth (MALME-3M melanoma),growth (MDA-MB-231 breast),growth (RXF 393 renal),growth (SF-268 CNS),growth (SF-295 CNS),growth (SF-539 CNS),growth (UACC-257 melanoma),growth (M14 melanoma)
COc1ccc(C(=O)N2c3ccccc3Sc3ccccc32)c(OC)c1,9.99% (active),10.5%,66.9%,38.4%,-0.69% (active),36.6%,11.6%,-18.8% (active),77%,-9.55% (active)
COc1cc2c(cc1OCCCN1CCN(CCCOc3cc4c(cc3OC)C(=O)N3CCC[C@H]3C=N4)CC1)C=CC(C)(C)O2,-100% (active),-35.8% (active),-89.1% (active),-81.9% (active),-92% (active),-91.9% (active),-59.2% (active),-100% (active),-62.4% (active),-74.2% (active)
COc1ccc(C2CC(c3ccc(Nc4nc(Nc5ccccc5)nc(Nc5ccccc5)n4)cc3)=NN2C(C)=O)cc1 (stereo not given),144%,75.2%,110%,95.5%,-10.9% (active),139%,99.5%,121%,88.4%,107%
CS(=O)(=O)c1ccc(-c2cnn3ccc(-c4cccc(S(=O)(=O)C5CC5)c4)nc23)cc1,61.7%,78%,50.2%,53%,22.2%,45.5%,56.9%,60.8%,58.3%,64.3%
OB1OCc2cc(/C=C/c3cccc(C(F)(F)F)c3)ccc21,-6.62% (active),11.4%,9.86% (active),-33.9% (active),-40.3% (active),10.6%,7.3% (active),-58.9% (active),37.1%,-7.54% (active)
COc1ccc(F)cc1/C=C/C(=O)/C=C(/C=C/c1cc(F)ccc1OC)OB(F)F,37.9%,7.73% (active),5.69% (active),32.5%,18%,80.2%,93.8%,61.1%,48.8%,9.74% (active)
Cc1cc(=O)n(C(=O)Nc2ccccc2Cl)c2cc(O)ccc12,108%,109%,93%,101%,109%,95.8%,101%,97.8%,96.5%,96.4%
CCCCCC(/C=N\NC(=S)N/N=C/C(=C/c1ccccc1)CCCCC)=C\c1ccccc1,88.7%,19.8%,93.4%,65.6%,74.8%,68%,45.7%,82.4%,98.1%,77.8%
COc1ccc(NC(=O)c2sc3nc(C)c(C(=O)/C=C/c4ccccc4)cc3c2N)cc1,26.5%,14.4%,97.3%,60.8%,-1.08% (active),28.7%,48.8%,38.2%,98.3%,61.5%
CC1OC(n2c3ccccc3c3c4c(c5c6ccccc6[nH]c5c32)C(=O)N(CCN2CCCC2)C4=O)CC(O)C1O (stereo not given),30.2%,3.65% (active),72.3%,74.7%,30.7%,37%,26.6%,39.4%,84.5%,38.6%
Nc1ncnc2c1c(-c1cccc(Cl)c1)nn2CC(=O)N1CCOCC1,111%,105%,110%,104%,99%,98.4%,98.6%,96.2%,103%,104%
Nc1[nH]n2cc(-c3ccccc3)nc2c1N=Nc1ccc(S(N)(=O)=O)cc1,42.9%,32.9%,25.6%,20%,6.61% (active),36.5%,48%,19.6%,68.9%,31.4%
Cc1ccc(-c2nc(N3CCCNCC3)c3oc(-c4ccc(C)cc4)nc3n2)cc1,42%,-76% (active),106%,-78.8% (active),80.6%,90.2%,108%,73.8%,101%,-94.7% (active)
CCCCNCCCCCNc1cc(OC)cc2cccnc12,120%,76.8%,80.8%,87.3%,87.7%,95%,96.1%,92.8%,93.1%,97.1%
O=S(=O)(Nc1cc(Cl)ccc1Cl)c1ccc(-c2cnc(C3CC3)o2)cc1,70.8%,12%,55.7%,65.2%,44.8%,49.7%,24.8%,25.1%,50.6%,29.1%
CCCNC(=O)Nc1ccc2cc3ccc(NC(=O)NCCC)cc3nc2c1,118%,60.8%,79.1%,98.8%,77.7%,84.3%,115%,66.5%,87.5%,89.1%
CC1=C([Se]CC(OC(=O)CC[Se]c2ccccc2)C(=O)NC(C)(C)C)C(=O)c2ccccc2C1=O (stereo not given),-94.8% (active),-11.3% (active),-57.2% (active),-41.7% (active),-87.5% (active),-88.9% (active),-36.2% (active),-99% (active),-87.3% (active),-77.8% (active)
O=C(/C=C(/C=C/c1ccc2[nH]ccc2c1)OB(F)F)/C=C/c1ccc2[nH]ccc2c1,3.56% (active),-21.9% (active),31.1%,12.2%,-57.6% (active),16.7%,-25.4% (active),-7.54% (active),43.3%,-27.5% (active)
CCCC/C(CC)=N\NS(=O)(=O)c1ccc([N+](=O)[O-])cc1,97.2%,95%,101%,96.2%,110%,100%,108%,101%,88.7%,101%
CS(=O)(=O)Nc1cncc(-c2ccc3ncnc(Nc4cncc(Cl)c4)c3c2)c1,88.4%,100%,65.1%,77.1%,87.3%,68.1%,97.1%,74.6%,67.9%,93.1%
O=C(Nc1ccc(Oc2cccc(Cl)c2)c(Cl)c1)c1cccnc1,16.1%,11.1%,50.1%,59%,-0.145% (active),53.4%,41.4%,-8.37% (active),64.2%,21.8%
COc1ccc(-c2cc(-c3ccc(Cl)cc3)c(C#N)c(=O)n2Cc2ccc(C(=O)Nc3ccccc3N)cc2)cc1,101%,46.2%,74.1%,67.2%,54.5%,73.4%,61.1%,74%,105%,81.5%
Cc1cc(N2CCN(CCNc3ccnc4cc(Cl)ccc34)CC2)nc(N2CCOCC2)n1,74.8%,14.6%,60.1%,34.3%,42.9%,70.4%,75.5%,29.6%,54%,48%
C#CCNC(=O)[C@H](CC)[C@H]1CC[C@H](C)[C@H]([C@@H](C)[C@H](O)[C@H](C)C(=O)[C@H](CC)C2O[C@]3(C=CC(=O)[C@]4(CC[C@@](C)([C@H]5CC[C@](O)(CC)[C@H](C)O5)O4)O3)[C@H](C)C[C@@H]2C)O1 (stereo not given in full),22.6%,8.66% (active),48.8%,-0.208% (active),14%,45.9%,43.9%,6.76% (active),68.1%,-11.9% (active)
CCSC(SCC)c1ccc(Cl)cc1,107%,118%,102%,107%,114%,100%,87.1%,107%,99.4%,110%
O=C(CN1C(=O)S/C(=C\C(Cl)=C\c2ccccc2)C1=O)NCCc1ccc(O)cc1,18.2%,10.1%,52.1%,30.4%,-22.7% (active),60.7%,44%,15.6%,60.9%,-26.7% (active)
